Source: PubChem BioAssay (Tox21)
Results filed as inconclusive are left out. Unmarked numbers belong to inactive results. Active and inactive are the calls of the source. The call rests on the fitted dose curve; in most records, active means well fitted cell-killing curve with a large enough effect in the repeat runs; inconclusive means weak or mixed curves; inactive means no such curve, though single readings can be large or run the other way.

Assay: qHTS assay to identify small molecule agonists of the peroxisome proliferator-activated receptor delta (PPARd) signaling pathway - cell viability counter screen (AID 743211); further: nearly all actives have a fitted effect of over 55% in size
Settings: PPARd-bla HEK293H viability, CellTiter-Glo luminescence, 17 h; series mostly up to 62.6 µM; activity change, negative = cytotoxicity: at the top concentration
Text: U.S. Tox21 Program National Center for Advancing Translational Sciences [NCATS] NIH Chemical Genomics Center [NCGC] U.S. Environmental Protection Agency [EPA] National Institutes of Environmental Health Sciences [NIEHS] National Toxicology Program [NTP] U.S. Food and Drug Administration [FDA] Tox21 Assay Overview: The peroxisome proliferator-activated receptors (PPARs) are lipid-activated transcription factors of the nuclear receptor superfamily with three distinct subtypes namely PPAR alpha, PPAR delta (PPARd) and PPAR gamma. All these subtypes heterodimerizes with Retinoid X receptor (RXR) and have different physiological functions. […] To identify the compounds that activate PPAR-delta signaling, GeneBLAzer PPAR delta UAS-bla HEK293H cell line (Invitrogen, Carlsbad, CA, USA) containing a beta-lactamase reporter gene under the control of an Upstream Activator Sequence (UAS) was used to screen the Tox21 compound library. The cytotoxicity of the Tox21 compound library against the PPARd-bla cell line was tested in parallel by measuring the cell viability using CellTiter-Glo assay (Promega, Madison, WI) in the same wells.
Tox21 Assay Protocol Summary: PPARd-bla cells were dispensed at 3000 cells/6uL/well in 1536-well black wall/clear bottom plates using a Multidrop Combi (Thermo Fisher Scientific, Waltham, MA) dispenser. After the assay plates were incubated at 37 C and 5% CO2 for 5 h, 23 nL of compounds dissolved in DMSO, positive controls or DMSO only was transferred to the assay plate by a Pintool station (Kalypsys, San Diego, CA). The assay plates were incubated at 37C for 17 h. After 1 uL of LiveBLAzerTM B/G FRET substrate was added using a Bioraptr Flying Reagent Dispenser (FRD) workstation (Beckman Coulter, Indianapolis, IN, USA), the plates were incubated at room temperature for 2 h, and fluorescence intensity was measured by an Envision plate reader (PerkinElmer, Shelton, CT). For cell viability readout that measures cytotoxicity, 3 ul/well of CellTiter-Glo reagent was added into the assay plates using a Bioraptr FRD. After 30 min incubation at room temperature, the luminescence intensity in the plates was measured using a ViewLux plate reader (PerkinElmer).
On the % scale 0 is the no-effect control and ±100 the full control effect; potency means the concentration at half of the fitted maximal effect.

| SMILES | activity change, negative = cytotoxicity | Potency |
| --- | --- | --- |
| Oc1ccc(Sc2ccc(O)cc2)cc1 | -1.11% |  |
| CC(=O)OCCc1ccccc1 | -1.16% |  |
| C=CCCCCCC | 8.61% |  |
| Nc1ccc(C(=O)Nc2ccccc2N)cc1 | 1.53% |  |
| CC[C@@H]1C[C@H](N(Cc2cc(C(F)(F)F)cc(C(F)(F)F)c2)C(C)=O)c2cc(C(F)(F)F)ccc2N1C(=O)OC(C)C | -13.4% |  |
| CC(=O)O[C@@H]1C(=O)O[C@@H]2[C@H]1OC(=O)[C@@H]2OC(C)=O | -18.4% |  |
| O=C(O)C1CCC(C(=O)O)CC1 (stereo not given) | -1.17% |  |
| CCOC(=O)CC(=O)c1cc(F)c(Cl)nc1Cl | -1.46% [at 81.1 µM] |  |
| CC[C@]12CCCN3CCc4c(n(c5ccccc45)C(=O)C1)[C@@H]32 | -14.6% |  |
| O=C(c1ccccc1)c1ccc2n1CCC2C(=O)O (stereo not given) | 0.535% |  |
| O=C(Cl)c1ccc([N+](=O)[O-])cc1 | 1.75% |  |
| NC(=S)N/N=C/c1cccnc1 | 0.0421% |  |
| CCCCOC(O)CC (stereo not given) | 3.99% |  |
| CC1CCc2cc(F)cc3c(=O)c(C(=O)O)cn1c23 (stereo not given) | 0.979% |  |
| CC(C)(C)c1ccc(S)cc1 | -1.84% |  |
| Cc1cccc(Oc2ccccc2)c1 | -9% |  |
| CCOC(=O)[C@H](CCc1ccccc1)N[C@H]1CCc2ccccc2N(CC(=O)O)C1=O |  | 29.8 µM (active) |
| CCCCOc1cc(C(=O)OCCN(CC)CC)ccc1N | -7.17% |  |
| CCCCCOC(=O)COc1cc(N2C(=O)C3=C(CCCC3)C2=O)c(F)cc1Cl | 2.77% |  |
| Cc1ccc(C)o1 | -9.18% [at 81.1 µM] |  |

| SMILES | activity change, negative = cytotoxicity | Potency |
| --- | --- | --- |
| FC(F)(F)C(F)(F)C(F)(F)C(F)(F)C(F)(F)C(F)(F)CCI | -5.84% |  |
| CNS(=O)(=O)Cc1ccc2[nH]cc(CCN(C)C)c2c1 | -6.78% |  |
| CC(=O)c1c(C)c([N+](=O)[O-])c(C(C)(C)C)c([N+](=O)[O-])c1C | -0.82% |  |
| CC(C)(C)c1cc(CO)cc(C(C)(C)C)c1O | -15.2% [at 81.1 µM] |  |
| CN(C(=O)CCCOc1ccc2[nH]c(=O)ccc2c1)C1CCCCC1 | 7.95% |  |
| c1ccc(-c2nc[nH]c2-c2ccccc2)cc1 | 10.7% |  |
| CCCCCCCCCO | 0.994% |  |
| C=C(C)C(=O)OC(C)C | 8.26% |  |
| Cc1ccc(C(=O)C(C)CN2CCCCC2)cc1 (stereo not given) | -1.41% |  |
| OCC1CC2CC1C1CCC(CO)C21 (stereo not given) | -16.6% |  |
| C=CC(=O)OCCOC(=O)CCC(=O)O | -9.38% |  |
| C=CC(C)(CCC=C(C)C)OC(=O)c1ccccc1 (stereo not given) | -27.2% |  |
| COc1cc(C(C)(C)C)c(O)c(C(C)(C)C)c1 | 3.2% |  |
| CC(=O)CC(=O)c1ccccc1 | 2.26% [at 81.1 µM] |  |
| O=C(Cl)c1c(Cl)cccc1Cl | 0.883% [at 81.1 µM] |  |
| CC(C)CCCCCCOC(=O)c1ccc(C(=O)OCCCCCCC(C)C)c(C(=O)OCCCCCCC(C)C)c1 | 2.23% |  |
| CCCCCCc1ccc(N)cc1 | -23.8% |  |
| O=c1[nH]cnc2ccccc12 | 1.63% [at 81.1 µM] |  |
| CCOC(=O)C1=C(C)NC(C)=C(C(=O)OC)C1c1cccc([N+](=O)[O-])c1 (stereo not given) | 0.216% |  |
| CCCCCCCCCCCCCCCBr | -0.928% |  |
